Source: PubChem BioAssay AID493073 (Broad Institute, 2011)
Screen size: about 1,200 compounds; about 810 (68%) were called active. No rule for the calls is given here. So high a share suggests a set chosen from earlier hits. The list is a sample of the results. Potency and affinity values are given separately.

Assay: TRPM1 promoter luciferase signal decrease, dose response, MITF inhibitor project, cell-based, SK-MEL-5, cherry-picked, set 3 (AID 493073)
Conditions: SK-MEL-5 TRPM1 promoter luciferase, 24 h; series mostly up to 35 µM

outcome, inactive:
Cc1ccc(/C=c2/sc3n(c2=O)CCCN=3)o1
CCCCOc1ccc(-c2ncc([N+](=O)[O-])cn2)cc1
Cc1ccc2oc(=O)n(CCCOc3ccccc3)c2c1
CN(CC(=O)N1CCCCCC1)S(=O)(=O)c1ccccc1
CC1CCN(C(=O)c2cc3ccccc3o2)CC1
Nc1nnc(/C=C/c2ccccc2Cl)s1
CC(=O)c1c(C)[nH]c(C(=O)Nc2ccc(C)c(C)c2)c1C
CC(C)(C)OC(=O)N1CCN(C(=O)c2nc[nH]c2C(=O)N2CCN(c3ccccc3)CC2)CC1
NC(=O)c1ccccc1NC(=O)/C=C/c1cccc(Cl)c1
O=Cc1ccc(N2Cc3ccccc3C2)cc1
O=C1N=C(N2CCOCC2)S/C1=C\C=C/c1ccccc1
Cc1cc(Cl)ccc1OCCCC(=O)N1CCOCC1
C=CCN1C(=O)S/C(=C\c2ccc(N3CCOCC3)cc2C)C1=O
CC(C)(C)N=Cc1cc(-c2ccccc2)sc1O
CCOC(=O)c1cnc2c(ccc3ccccc32)c1N
COCC(C)Nc1ncnc2c1cnn2-c1ccc(Cl)cc1 (stereo not drawn)
c1ccc(-n2ncc3c(NCc4cccs4)ncnc32)cc1
CCCCN=C(C)c1c(O)c2ccccc2oc1=O
COc1ccccc1-c1nc(-c2ccc(C)nc2OC)no1
COc1ccccc1-c1nnc(-c2ccc(C)cc2)o1
CCCCOC(=O)c1[nH]c(C)c(C(=O)OC)c1C
CCOC(=O)c1cc2sccc2n1CC(=O)N1c2ccccc2CC1C (stereo not drawn)
CCN(C(=O)c1ccco1)c1nc(-c2ccc(OC)cc2)cs1
CS(=O)(=O)c1ccc2nc(NC(=O)c3ccccc3Br)sc2c1
Cc1ccc(-c2noc(CN3CCCCC3)n2)cc1
CCCCOc1ccc(-c2nnn(C(C)(C)C(=O)OC)n2)cc1
COc1ccc(/C=N/N=C2/SCC(=O)N2Cc2ccccc2)cc1
O=[N+]([O-])c1ccccc1OCCCOc1cccc2cccnc12
C=CCOc1ccc(/C=C/C(C)=N\O)cc1
O=C(CSc1ccccn1)c1ccc2c(c1)OCO2
COc1ccc(C(=O)/C=C(\C)Nc2ccc3c(c2)OCO3)cc1
CCOC(=O)C1(Cc2cccc(OC)c2)CCCN(C(=O)CSC)C1 (stereo not drawn)
N#Cc1nc(/C=C/c2ccccc2)oc1NCCCN1CCOCC1
Cc1cc(C(=O)Nc2ccc([N+](=O)[O-])cn2)cs1
Cc1cc(O)ccc1Nc1nc(-c2cccnc2)cs1
CC(=O)c1cccc(Nc2nc(-c3cccnc3)cs2)c1
Cc1nn(C)cc1/C=C/C(=O)c1cccs1
Cc1nc2cc(NC(=O)Nc3cccc([N+](=O)[O-])c3)ccc2n1C
C/C(=N/N=C(/C)c1cccs1)c1cccs1
C/C(=N/Nc1nc(C)c(C)s1)c1cccc([N+](=O)[O-])c1
CCCN1C(=O)c2ccc(C(=O)Nc3cc(C)ccc3O)cc2C1=O
CC1Cc2cc(-c3csc(N)n3)ccc2O1 (stereo not drawn)
COc1ccc(Nc2oc(-c3ccc(OC)cc3)nc2C#N)cc1
CC(=O)Nc1ccc2c(c1)ncn2-c1ccccc1
O=C1c2ccccc2CN1c1ccccc1
N#Cc1cnc2sc3ccccc3n2c1=N
CC1(C)CC(=O)c2cnc(N3CCc4ccccc43)nc2C1
O=C(NCCSc1ccccc1)c1ccccc1F
COc1ccc(-c2nc3n(c2C)Cc2ccccc2-3)cc1
COc1ccc(-c2cc(-c3ccccc3O)[nH]n2)cc1OC
COc1ccc(C(=O)Nc2nc3ccc(OC)cc3s2)cc1
CCOC(=O)c1ccc(NC(=O)c2ccnn2C)cc1
Cc1ccc(NC(=O)c2ccc(OCC3CCCO3)cc2)c(C)c1 (stereo not drawn)
CCOC(=O)c1ccc(NC(=O)CC2SCCNC2=O)cc1 (stereo not drawn)
CCCOc1ccc(C(=O)Nc2ccc3c(c2)OCCO3)cc1
COc1cc(/C=N/N=C(N)N)ccc1OCc1ccc(Cl)cc1
Cc1ccc2nc(-c3ccncc3)[nH]c2c1
CC(=O)N/C(N)=N/c1nc(=O)c2ccccc2s1
CCOc1ccc(N(CC(=O)Nc2ccc(OC)cc2)S(C)(=O)=O)cc1
COc1ccc(NC(=O)c2scc(S(=O)(=O)C(C)C)c2N)cc1
COc1ccc(/C=N/NC(=O)Cc2cccs2)cc1
Nc1c(-c2ccc(Cl)cc2)nnn1-c1ccccc1
CCSc1nc2c(cnn2-c2ccccc2)c(=O)n1N
CCn1nccc1C(=O)Nc1ccc(C)c(C)c1
O=C(CCNc1ccccc1)c1ccc2c(c1)OCO2
O=C(Nc1ccc(F)c(Cl)c1)c1ccc2c(c1)OCO2
O=C(Cn1cnc2ccccc2c1=O)Nc1ccc2c(c1)OCCO2
C=CCn1cccc(C(=O)Nc2ccc(C)c(Cl)c2)c1=O
Cc1cccc(N(O)C(=O)Nc2cccc(Cl)c2)c1
CC(O)CNC(=O)C1CCN(Cc2ccc(OCc3ccccc3)cc2)CC1 (stereo not drawn)
Nc1nc2ccccc2n1/N=C/c1ccc(-c2ccccc2)o1
Cc1c(/C=C/C(=O)c2ccc(Cl)s2)cnn1C
CCCCOC(=O)Nc1ccc2c(C)cc(=O)oc2c1
Cc1ccc(NC(=O)c2cc(-c3cccs3)on2)cc1
Cc1ccc2nc(N(CCCN(C)C)C(=O)c3ccc4c(c3)CCCC4)sc2c1
Cc1cc(C)c2sc(N(CCCN(C)C)C(=O)COc3ccc(Cl)cc3)nc2c1
CC(=O)N/C(N)=N/c1nc2cc(C)ccc2o1
CCOC(=O)c1cn2nc(Oc3ccccc3)ccc2n1
Cc1cn(CCC(=O)Nc2ccccc2N2CCOCC2)c2ccccc12
Clc1c(-c2ccccc2)nc2ccccn12
CCOC(=O)CSc1nc2cc(OCC)ccc2cc1C#N
C=CCNC(=O)Cn1nnc(-c2ccc(-c3ccc(OC)cc3)cc2)n1
O=C(Cn1cnc2c(oc3ccccc32)c1=O)c1ccccc1
c1ccc(Cc2cc(-c3ccccc3)on2)cc1
O=[N+]([O-])c1c(NCCCO)cc(Sc2ccc(Cl)cc2)c2nonc12
CC1CC2(C)Oc3ccccc3CC2C(C)C1CNCCCN(C)C (stereo not drawn)
Cc1cc(C)c2c(N)c(C(=O)N/N=C/c3cccnc3)sc2n1
O=[N+]([O-])c1cccc(/C=N/Nc2ncc(Br)cn2)c1
Cc1ccc(NC(=O)c2cc3cccc([N+](=O)[O-])c3[nH]2)cc1
O=C(CC(=O)c1ccccc1)Nc1ccccn1
N/C(CS(=O)(=O)c1ccccn1)=N\OC(=O)c1ccccc1Cl
COc1ccc(NC(=O)c2cc3ccccc3[nH]2)cc1
COC(=O)[C@@H](C)NC(=O)c1ccc2oc(CCc3ccccc3)nc2c1
